# Laboratory results taken from PubChem BioAssay (NCATS).
# Values joined by “and” are separate entries in the source; they are usually repeats but may differ in a detail not shown here. Equal entries are not always repeated. Records with an inconclusive call do not appear. Entries that show only a call come without a potency. Some structures have more than one record in an assay (separate samples or runs), and their calls can disagree. Active and inactive are the calls of the source. Unless noted, calls follow the shape of the dose curve; as a rule, active = well fitted curve in the direction sought with a large enough effect; inconclusive = small, poorly fitted or top-dose-only effect, or another doubt; inactive = no such curve, though single readings can be large; an effect the other way counts as inactive or inconclusive.
# Legend:
# [1] = NCATS anti-infectives library activity on HEK293 viability as a counter-qHTS vs the C. elegans viability qHTS (AID 1745854); also: potency is read from the fitted curve at half-maximal effect
# How it was run: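 CellTiter-Glo luminescence, read on a CCD imager, scored viability of HEK293 cells after 24 hr compound exposure at 37C. Library tested in several concentrations, 1:5 steps, up to 41.7 uM; digitonin served as control.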
# [2] = molecular target: Glutathione peroxidase 1 (Homo sapiens) (UniProt P07203); assay: Primary qHTS Assay for Inhibitors of Recombinant Selenoprotein Glutathione Peroxidase 1 (GPX1) (AID 1845191); also: nearly all actives have a fitted effect of over 65% in size; also: potency is read from the fitted curve at half-maximal effect
# Glutathione peroxidase 1 (Homo sapiens), sequence (P07203 whole entry, looked up): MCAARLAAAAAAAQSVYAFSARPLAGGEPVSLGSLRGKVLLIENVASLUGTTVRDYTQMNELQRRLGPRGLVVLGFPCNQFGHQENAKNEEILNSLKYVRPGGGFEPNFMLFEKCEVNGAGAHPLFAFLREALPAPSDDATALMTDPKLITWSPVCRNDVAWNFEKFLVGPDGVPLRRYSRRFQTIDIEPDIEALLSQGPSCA
# How it was run: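 NADPH consumption tracked by fluorescence at 340/450 nm between t=0 and t=15 min, room temperature. Final mix: 10 nM GPX1, 100 nM glutathione reductase, 1 mM GSH, 0.5 mM NADPH, 0.5 mM cumene hydroperoxide, 0.01% BSA; 30 min compound–enzyme preincubation.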
# [3] = molecular target: Phospholipid hydroperoxide glutathione peroxidase GPX4 (Homo sapiens) (UniProt P36969); assay: Primary qHTS Assay for Inhibitors of Recombinant Selenoprotein Glutathione Peroxidase 4 (GPX4) (AID 1845192); also: nearly all actives have a fitted effect of over 65% in size; also: potency is read from the fitted curve at half-maximal effect
# Phospholipid hydroperoxide glutathione peroxidase GPX4 (Homo sapiens), sequence (P36969 whole entry, looked up): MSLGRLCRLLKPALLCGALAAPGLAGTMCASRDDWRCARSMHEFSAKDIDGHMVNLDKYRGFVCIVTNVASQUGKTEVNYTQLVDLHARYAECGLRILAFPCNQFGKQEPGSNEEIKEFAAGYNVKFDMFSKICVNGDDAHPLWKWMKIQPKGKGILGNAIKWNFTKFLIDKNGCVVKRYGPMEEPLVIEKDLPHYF
# How it was run: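 NADPH consumption followed by fluorescence at 340/450 nm, t=0 and after 15 min at room temperature. Reaction started with cumene hydroperoxide (0.5 mM final) after 30 min compound–GPX4 preincubation; final 200 nM GPX4, 100 nM GR, 1 mM GSH, 0.5 mM NADPH.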
# [4] = molecular target: Luciferin 4-monooxygenase (Photinus pyralis) (UniProt P08659); assay: Primary firefly luciferase (FLuc) qHTS assay for identification of artifact compounds. (AID 1845220); conditions: outcome: dose series up to 54.1 µM unless noted; also: series mostly up to about 54 µM; nearly all actives have a fitted effect of over 60% in size
# How it was run: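 FLuc 10 nM; luciferin 10 uM; ATP 10 uM; Tris-acetate pH 7.6, Mg-acetate 10 mM; 15 min RT preincubation; 5 min reaction; luminescence.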
# [5] = Quantitative High-Throughput drug screen in 47 multiple myeloma cell lines against the NCATS MIPE library collection: Delta47_JCRB cell viability assay (AID 1918925; also: nearly all actives have a fitted effect of over 45% in size; also: potency is read from the fitted curve at half-maximal effect)
# How it was run: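 Steps: seed 500 cells per well; pin-transfer MIPE 4.0 library; incubate 48 h at 37C, 5% CO2, humidified; add CellTiter-Glo, 5 min room temperature; read luminescence.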
# [6] = molecular target: Metallo-beta-lactamase type 2 (Klebsiella pneumoniae) (UniProt C7C422); assay: qHTS to identify inhibitors of the New Delhi Metallo-beta-lactamase (NDM): assay validation screen against the NCATS LOPAC Collection (AID 1794843);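 also: nitrocefin turnover by NDM-1 measured as 485 nm absorbance at plateau; series mostly up to about 38 µM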
# Metallo-beta-lactamase type 2 (Klebsiella pneumoniae), sequence (C7C422 whole entry, looked up): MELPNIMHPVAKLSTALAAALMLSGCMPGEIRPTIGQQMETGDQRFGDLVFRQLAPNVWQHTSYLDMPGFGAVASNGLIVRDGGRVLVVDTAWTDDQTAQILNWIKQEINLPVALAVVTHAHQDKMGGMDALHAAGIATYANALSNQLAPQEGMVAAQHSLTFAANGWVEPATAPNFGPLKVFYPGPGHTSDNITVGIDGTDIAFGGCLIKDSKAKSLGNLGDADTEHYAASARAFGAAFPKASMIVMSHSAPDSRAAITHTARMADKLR
# How it was run: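 Nitrocefin hydrolysis (50 uM substrate stock) by NDM-1, 2 nM final, was followed by 485 nm absorbance after compound preincubation; buffer was 50 mM HEPES pH 7.0, 1 uM ZnSO4, 0.01% Tween20.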
# [7] = NCATS anti-infectives library activity on the primary C. elegans qHTS viability assay (AID 1745855; calls by dose curve; also: potency is read from the fitted curve at half-maximal effect); conditions: C. elegans worm area imaging, day 7
# How it was run: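 Titration-based screen in worms: eggs hatched overnight in M9, L1 larvae fed TOP10 capsules in S medium with compound, incubated 21 °C for 7 days; fluorescent objects gated by size and intensity at days 0, 3 and 7.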
# [8] = Quantitative High-Throughput drug screen in 47 multiple myeloma cell lines against the NCATS MIPE library collection: FR4_PLB cell viability assay (AID 1918924; also: nearly all actives have a fitted effect of over 35% in size; also: potency is read from the fitted curve at half-maximal effect)
# How it was run: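 Approved and investigational drugs from MIPE 4.0 were added by pin tool to 500 cells per well. After 48 hours at 37C, ATP-based CellTiter-Glo luminescence indicated remaining viability.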
# [9] = test system: Nanoluciferase (engineered Oplophorus gracilirostris luciferase); assay: Primary Nanoluciferase (NLuc) qHTS assay for identification of artifact compounds. (AID 1845222);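 also: NLuc secreted into diluted conditioned medium of S16 cells; series mostly up to about 54 µM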
# How it was run: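 NLuc from S16 cell medium (1:55) plus test compounds, 15 min, room temperature. Luminescence after Nano-Glo (1:100) addition, 5 min.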
# [10] = molecular target: Nuclear receptor subfamily 1 group I member 3 (Homo sapiens) (UniProt Q14994); assay: Primary qHTS for antagonist of constitutive androstane receptor (CAR) against the NCATS DSHEA and TCM libraries (AID 1794836);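 also: HepG2 cells stably expressing hCAR with CYP2B6 luciferase reporter stimulated by CITCO; series mostly up to about 40 µM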
# Nuclear receptor subfamily 1 group I member 3 (Homo sapiens), sequence (Q14994 whole entry, looked up): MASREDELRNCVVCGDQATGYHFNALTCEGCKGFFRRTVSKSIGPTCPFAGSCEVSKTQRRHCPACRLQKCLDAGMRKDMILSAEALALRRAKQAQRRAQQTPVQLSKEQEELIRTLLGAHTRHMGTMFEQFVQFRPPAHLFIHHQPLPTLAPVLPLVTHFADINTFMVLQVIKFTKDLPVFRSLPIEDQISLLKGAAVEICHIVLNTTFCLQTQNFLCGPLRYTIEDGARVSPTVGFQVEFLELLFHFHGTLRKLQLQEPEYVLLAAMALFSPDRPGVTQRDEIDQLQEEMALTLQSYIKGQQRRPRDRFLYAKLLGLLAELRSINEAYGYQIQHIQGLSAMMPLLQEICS
# How it was run: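 Antagonist mode: CAR reporter luminescence (ONE-Glo) in HepG2-CYP2B6-hCAR cells stimulated with 48 uM CITCO (final) over 24 h at 37 C, compounds titrated; viability read first by CellTiter-Fluor fluorescence.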
smiles,measurement,setting,value
CCNC(=O)C[C@@H]1N=C(c2ccc(Cl)cc2)c2cc(OC)ccc2-n2c(C)nnc21,Potency,[1],inactive
same,Potency,[2],inactive
same,Potency,[3],inactive
same,outcome,[4],inactive
same,Potency,[5],0.418 µM (active)
CC(Cc1ccc(O)cc1)NCC(O)c1cc(O)cc(O)c1 (stereo not drawn),outcome,[6],inactive
same,Potency,[2],inactive
same,Potency,[3],inactive
O=C(Cc1ccc(Cl)c(Cl)c1)N1CCCCC1CN1CCCC1 (stereo not drawn),outcome,[6],inactive
same,Potency,[2],inactive
same,Potency,[3],inactive
CNCCc1ccc(O)c(O)c1,outcome,[6],inactive
same,Potency,[2],inactive
same,Potency,[3],inactive
NCCc1c[nH]c2ccccc12,outcome,[6],inactive
same,Potency,[2],inactive
same,Potency,[3],inactive
NC1CCc2cc(O)c(O)cc2C1 (stereo not drawn),outcome,[6],inactive
same,Potency,[2],inactive
same,Potency,[3],inactive
C[C@]12CCC3C(CC[C@H]4C[C@H](O)CC[C@]34C)C1CC[C@@H]2C(=O)CO (stereo partly drawn),outcome,[6],inactive
same,Potency,[2],inactive
same,Potency,[3],inactive
CCCN1CCC[C@H](c2cccc(O)c2)C1,outcome,[6],inactive
same,Potency,[2],inactive
same,Potency,[3],inactive
NCc1cc(=O)[nH]o1,outcome,[6],inactive
same,Potency,[2],inactive
same,Potency,[3],inactive
O=C(O)CC[N+](=O)[O-],outcome,[6],inactive
same,Potency,[2],inactive
same,Potency,[3],inactive
CC1=C(O)C(=O)C=C2C1=CC=C1[C@@]2(C)CC[C@@]2(C)[C@@H]3C[C@](C)(C(=O)O)CC[C@]3(C)CC[C@]12C,Potency,[1],7.94 µM (active)
same,Potency,[7],4.59 µM (active)
same,Potency,[2],inactive
same,Potency,[8],0.743 µM (active)
same,Potency,[5],0.833 µM (active)
NCCc1c[nH]c2ccc(O)cc12,outcome,[6],inactive
same,Potency,[2],inactive
same,Potency,[3],inactive
C#CCOC(=O)C1=CCCN(C)C1,outcome,[6],inactive
same,Potency,[2],inactive
same,Potency,[3],inactive
Clc1cnc(Oc2ccc(Oc3ncc(Cl)cc3Cl)cc2)c(Cl)c1,outcome,[6],inactive
same,Potency,[2],inactive
same,Potency,[3],inactive
O=C1C=CC[C@@H]2[C@H]3CCCN4CCC[C@@H](CN12)[C@@H]34,Potency,[1],inactive
same,Potency,[2],inactive
same,Potency,[3],inactive
same,outcome,[4],inactive
same,outcome,[9],inactive
same,Potency,[8],11.8 µM (active)
C=CCN1CC[C@]23CCCCC2[C@H]1Cc1ccc(O)cc13 (stereo partly drawn),outcome,[6],inactive
same,Potency,[2],inactive
same,Potency,[3],inactive
O=S(=O)(CC1CS1)c1ccc(Oc2ccccc2)cc1 (stereo not drawn),Potency,[1],inactive
same,Potency,[2],inactive
same,Potency,[3],inactive
c1ccc2sc(C3(N4CCCCC4)CCCCC3)cc2c1,outcome,[6],inactive
same,Potency,[2],inactive
same,Potency,[3],inactive
CC1=C(C/C=C(\C)CCC[C@H](C)CCC[C@H](C)CCCC(C)C)C(=O)c2ccccc2C1=O,outcome,[10],inactive
C[C@@H](N)Cc1cnc[nH]1,outcome,[6],inactive
same,Potency,[2],inactive
same,Potency,[3],inactive
CC(C)Oc1cccnc1N(C)C1CCN(Cc2ccccc2)CC1,outcome,[6],inactive
same,Potency,[2],inactive
same,Potency,[3],inactive
O=C(N[C@H]1CN2CCC1CC2)c1ccc(Cl)cc1,outcome,[6],inactive
same,Potency,[3],inactive
same,outcome,[4],inactive
same,outcome,[9],inactive
same,Potency,[8],inactive
CCCCCCCCCCCCCCCC[N+](C)(C)C,Potency,[2],inactive
same,Potency,[3],inactive
c1ccc(CCCN2CCN(CCOC(c3ccccc3)c3ccccc3)CC2)cc1,outcome,[6],inactive
same,Potency,[2],inactive
same,Potency,[3],inactive
same,Potency,[5],16.6 µM (active)
O=C(O)COc1ccccc1,Potency,[2],inactive
same,Potency,[3],inactive
c1ccc(C2(c3ccccc3)CC2C2=NCCN2)cc1 (stereo not drawn),outcome,[6],inactive
same,Potency,[3],inactive
C[C@]12N[C@H](Cc3ccccc31)c1ccccc12,Potency,[2],inactive
same,Potency,[3],inactive
CC[N+]1(CCOC(=O)C(O)(c2ccccc2)c2ccccc2)CCCCC1,Potency,[2],inactive
same,Potency,[3],inactive
C[N+]1(C)C2CCC1CC(OC(=O)C(CO)c1ccccc1)C2 (stereo not drawn),outcome,[6],inactive
same,Potency,[3],inactive
CC[C@@]1(O)C(=O)OCc2c1cc1n(c2=O)Cc2cc3ccccc3nc2-1,outcome,[6],inactive
same,Potency,[2],inactive
same,Potency,[3],inactive and 9.04 µM (active)
same,Potency,[8],0.296 µM (active)
same,Potency,[5],0.0743 µM (active)
S=C(SSC(=S)N1CCCCC1)N1CCCCC1,Potency,[2],12.8 µM (active)
Cn1cnc(CCN)c1,outcome,[6],inactive
same,Potency,[3],inactive
CN1C2CCC1CC(OC(=O)c1cc(Cl)cc(Cl)c1)C2 (stereo not drawn),outcome,[6],inactive
same,Potency,[3],inactive
O=C(O)C(Cl)Cl,Potency,[2],inactive
NC1CC1c1ccccc1 (stereo not drawn),outcome,[6],inactive
same,Potency,[3],inactive
same,Potency,[5],inactive
O=C(O)Cc1cnc[nH]1,Potency,[2],inactive
same,Potency,[3],inactive
CC(C)NC(C)Cc1ccc(I)cc1 (stereo not drawn),outcome,[6],inactive
same,Potency,[3],inactive
C[C@@H]1O[C@H](C[N+](C)(C)C)C[C@H]1O,outcome,[6],inactive
same,Potency,[3],inactive
S=C(NC1CCCCC1)N1CCC(c2cnc[nH]2)CC1,outcome,[6],inactive
same,Potency,[3],inactive
same,outcome,[4],inactive
same,outcome,[9],inactive
CCCN1CCO[C@@H]2c3cc(O)ccc3OC[C@H]21,outcome,[6],inactive
same,Potency,[3],inactive
NC(=NCCC[C@H](N)C(=O)O)N[N+](=O)[O-],outcome,[6],inactive
same,Potency,[3],inactive
CNCCc1c[nH]c2ccc(O)cc12,Potency,[2],inactive
same,Potency,[3],inactive
CC[C@@H](C(N)=O)N1CCCC1=O,outcome,[6],inactive
same,Potency,[2],inactive
same,Potency,[3],inactive
same,Potency,[8],inactive
same,Potency,[5],inactive
CS(=N)(=O)CC[C@H](N)C(=O)O (stereo partly drawn),outcome,[6],inactive
same,Potency,[3],inactive
C[N+](C)(C)CC(=O)O,outcome,[6],inactive
same,Potency,[3],inactive
